This passage reports Potency results from PubChem BioAssay (Tox21).

Values joined by “and” are separate entries in the source; they are usually repeats but may differ in a detail not shown here. Identical values can stand only once. Inconclusive results are not listed. The source holds several records for some structures; these can differ, active in one and inactive in another. Active and inactive are the calls of the source. Unless noted, calls come from the whole dose curve.

The nature of assay [1]: Nuclear factor erythroid 2-related factor 2/antioxidant responsive element (Nrf2/ARE) small molecule agonists: qHTS cell viability counter screen in human keratinocytes (AID 1919968; active = well fitted curve in the direction sought with a large enough effect in the repeat runs; an effect the other way counts as inactive or inconclusive; note: nearly all actives have a fitted effect of over 55% in size; note: potency is the fitted concentration of half-maximal effect). In outline:
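Cytotoxicity was multiplexed with the Nrf2/ARE luciferase assay in the same wells. Stably transfected HaCaT keratinocytes were treated with test compounds for 23 h at 37 C. Cell viability was then measured by CellTiter-Fluor fluorescence.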

The nature of assay [2]: Nuclear factor erythroid 2-related factor 2/antioxidant responsive element (Nrf2/ARE) small molecule agonists: luciferase reporter gene qHTS assay in human keratinocytes (AID 1919969; note: nearly all actives have a fitted effect of over 35% in size; note: potency is the fitted concentration of half-maximal effect). (Reporter assays use an easily measured gene product as a stand-in for the process of interest.)
In assay [3] the target is KiSS-1 receptor (Homo sapiens) (UniProt Q969F8). Nature of the assay: Human kisspeptin (KISS1R) small molecule agonists, calcium flux assay in KISS1R-HEK293 cells (AID 1920064; active = well fitted curve in the direction sought with a large enough effect in the repeat runs; an effect the other way counts as inactive or inconclusive). In outline:
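Agonist activity is monitored as intracellular calcium rise in engineered HEK293 cells carrying human KISS1R. Cells are dye-loaded for 1 h at 37 C before compound addition, and fluorescence is recorded for 3 min.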

Assay [4] can be described thus: G protein-coupled receptor (GPCR) small molecule agonists, calcium flux assay: HEK293 wild type cell line counter screen (AID 1920065). In a few lines: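 Seed cells, incubate 18 h (37 C, 5% CO2); add calcium dye, 1 h at 37 C; pin-transfer compounds, ATP control or DMSO; read fluorescence 480/540 nm each second for 3 min.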
Assay [5] can be described thus: p53 small molecule agonists, cell-based qHTS assay with human liver microsomes (AID 1963577). In a few lines:
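p53RE-bla reporter cells were pre-incubated 5 h at 37 C, then treated with compounds plus human liver microsomes (0.5 mg/mL final) and NADPH (0.5 mg/mL final) for 16 h at 37 C. Beta-lactamase activity was read by LiveBLAzer fluorescence after 2 h at room temperature.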
(In qHTS, concentration-response curves come from the screen itself.)

Assay [6] can be described thus: p53 small molecule agonists, cell-based qHTS assay with human liver microsomes: qHTS cell viability counter screen (AID 1963579). Note: nearly all actives have a fitted effect of over 45% in size. In outline:
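p53RE-bla cells (4,000/well) were pre-incubated 5 h at 37 C, then given compounds in DMSO plus human liver microsomes (0.5 mg/mL final) and NADPH (0.5 mg/mL final) for 16 h at 37 C. Viability was read by CellTiter-Glo luminescence.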

Assay [7] in a line: p53 small molecule agonists, cell-based qHTS assay with rat liver microsomes: qHTS cell viability counter screen (AID 1963580). Note: nearly all actives have a fitted effect of over 45% in size. Note: potency is the fitted concentration of half-maximal effect. In outline:
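Counter screen for cytotoxicity under metabolic activation: rat liver microsomes and NADPH, 0.5 mg/mL final each, added with compounds to p53RE-bla HCT-116 cells; 16 h at 37 C, then ATP luminescence read.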

Assay [8] can be described thus: p53 small molecule agonists, cell-based qHTS assay: qHTS cell viability counter screen (AID 1963581). Note: nearly all actives have a fitted effect of over 45% in size. Note: potency is the fitted concentration of half-maximal effect. In outline:
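Viability was counter-screened in parallel with the p53 agonist reporter by measuring intracellular ATP luminescence in the same HCT-116 p53RE-bla wells after 16 h compound treatment at 37 C.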

The nature of assay [9]: p53 small molecule agonists, cell-based qHTS assay (AID 1963582; active = well fitted activation curve with a large enough effect in the signal ratio in the repeat runs, not every such curve was filed as active; the % refers to the signal ratio). In outline:
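Cells carrying a p53-responsive bla reporter are treated with test compounds for 16 h at 37 C; beta-lactamase activity is then detected with LiveBLAzer B/G FRET substrate after 2 h at room temperature.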

For assay [10], the target named is 5-hydroxytryptamine receptor 2A (Homo sapiens) (UniProt P28223). Nature of the assay: 5-hydroxytryptamine receptor 2A (HTR2A) small molecule antagonists, cell-based qHTS assay (AID 1963586). Note: nearly all actives have a fitted effect of over 45% in size. In a few lines:
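CHO cells stably expressing human HTR2A were plated for 18 h at 37 C, then loaded with calcium dye for 1 h. Compounds were preincubated 5 min at room temperature before DOI (4 nM solution) was added. Kinetic fluorescence was read for 3 min.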

Assay [11] addresses Muscarinic acetylcholine receptor M1 (Homo sapiens) (UniProt P11229). Description: Cholinergic receptor muscarinic 1 (CHRM1) small molecule antagonists, cell-based qHTS assay (AID 1963588). Note: nearly all actives have a fitted effect of over 40% in size. In outline: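 Compounds were tested at 15 concentrations in three independent runs. Dye-loaded CHRM1-CHO cells were exposed 5 min at room temperature before stimulation by acetylcholine added at 50nM. Intracellular calcium was read kinetically on FDSS for 3 min.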

Assay [12] has the same target. Description: Cholinergic receptor muscarinic 1 (CHRM1) small molecule agonists, cell-based qHTS assay (AID 1963589). Note: nearly all actives have a fitted effect of over 35% in size. In a few lines: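 Cells were plated and incubated 18 h at 37 C/5% CO2, loaded with calcium dye for 1 h at 37 C, then treated with compounds in DMSO. Fluorescence was recorded kinetically at 1 sec intervals.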
Assay [13] can be described thus: cAMP Responsive Elements (CRE) small molecule agonists, cell-based qHTS assay (AID 1963590). In a few lines: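 Cells carrying a CRE-driven beta-lactamase reporter (HEK 293T) are seeded, incubated overnight (18 h), and treated with test compounds for 3 h at 37 C; reporter activity is then detected with a FRET substrate after 2 h at room temperature.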
The target of assay [14] is Beta-2 adrenergic receptor (Homo sapiens) (UniProt P07550). Nature of the assay: Adrenergic beta2 receptor (ADRB2) small molecule antagonists, cell-based qHTS assay (AID 1963592). Note: series mostly up to about 92 µM; nearly all actives have a fitted effect of over 50% in size. In outline: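 Assay format: CHO-ADRB2 cells, 18-20hr seeding at 37C/5% CO2, then compound plus 1nM isoproterenol agonist mix for 0.5hr RT. Homogeneous time-resolved fluorescence cAMP detection after 1hr, expressed as 665/615 nm ratio.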

Assay [15] has the same target. Description: Adrenergic beta2 receptor (ADRB2) small molecule agonists, cell-based qHTS assay (AID 1963593).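 Note: CHO cells stably overexpressing human ADRB2.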 In outline: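 CHO cells stably over-expressing ADRB2 were plated overnight at 37C, then dosed with compounds plus a stimulation mix containing 100uM IBMX and 25uM Ro-20-1724 for 0.5hr at room temperature. cAMP was measured by HTRF competition, 1hr.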
Assay [16] deals with D(2) dopamine receptor (Homo sapiens) (UniProt P14416). Nature of the assay: Dopamine D2 receptor (DRD2) small molecule antagonists, cell-based qHTS assay (AID 1963595; active = well fitted inhibition curve with a large enough effect in the signal ratio in the repeat runs, with a control signal flat; the % refers to the signal ratio; note: potency is the fitted concentration of half-maximal effect). In a few lines: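 HTRF cAMP read-out at 665 and 620 nm emission (340 nm excitation). Antagonist mode: compounds were tested against 12 nM quinpirole in DRD2-HEK293 cells, with 200 nM NKH477 raising cAMP and 0.1 mM Ro20-1724 blocking its breakdown.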

A short description of assay [17]: p53 small molecule agonists, cell-based qHTS assay with rat liver microsomes (AID 1963578). In a few lines:
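p53RE-bla cells were exposed to compounds together with rat liver microsomes (0.5 mg/mL final) and NADPH (0.5 mg/mL final) for 16 h at 37 C, then read by LiveBLAzer beta-lactamase fluorescence after 2 h at room temperature.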

The target of assay [18] is 5-hydroxytryptamine receptor 2A (Homo sapiens) (UniProt P28223). Description: 5-hydroxytryptamine receptor 2A (HTR2A) small molecule agonists, cell-based qHTS assay (AID 1963587). Note: nearly all actives have a fitted effect of over 30% in size. Note: potency is the fitted concentration of half-maximal effect. In a few lines:
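HTR2A-CHO cells, plated 18 h at 37 C/5% CO2, dye-loaded 1 h at 37 C; compounds in DMSO added by pin tool (agonist mode). Intracellular calcium flux read as kinetic fluorescence on FDSS over 2 min at 1 s intervals.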

A short description of assay [19]: cAMP Responsive Elements (CRE) small molecule antagonists, cell-based qHTS assay (AID 1963591; active = well fitted inhibition curve with a large enough effect in the signal ratio in the repeat runs, not every such curve was filed as active; the % refers to the signal ratio). In a few lines: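 Cells (CRE-bla HEK 293T, DMEM with 10% dialyzed FBS and 25 mM HEPES) are seeded and incubated 18 h. Compounds are added with NKH477 agonist at 0.25 uM final for 3 h, then FRET substrate for 2 h.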
For assay [20], the target named is D(2) dopamine receptor (Homo sapiens) (UniProt P14416). Nature of the assay: Dopamine D2 receptor (DRD2) small molecule agonists, cell-based qHTS assay (AID 1963594). Note: nearly all actives have a fitted effect of over 35% in size. In a few lines: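 HEK293 cells stably expressing DRD2 were cultured 24 h at 37 C, then given Ro20-1724 (0.1 mM final) and compounds for 10 min at room temperature. NKH477 (200nM) was then added for 30 min. cAMP was read by HTRF.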

Chain of KiSS-1 receptor (Homo sapiens) (Q969F8 whole entry, looked up): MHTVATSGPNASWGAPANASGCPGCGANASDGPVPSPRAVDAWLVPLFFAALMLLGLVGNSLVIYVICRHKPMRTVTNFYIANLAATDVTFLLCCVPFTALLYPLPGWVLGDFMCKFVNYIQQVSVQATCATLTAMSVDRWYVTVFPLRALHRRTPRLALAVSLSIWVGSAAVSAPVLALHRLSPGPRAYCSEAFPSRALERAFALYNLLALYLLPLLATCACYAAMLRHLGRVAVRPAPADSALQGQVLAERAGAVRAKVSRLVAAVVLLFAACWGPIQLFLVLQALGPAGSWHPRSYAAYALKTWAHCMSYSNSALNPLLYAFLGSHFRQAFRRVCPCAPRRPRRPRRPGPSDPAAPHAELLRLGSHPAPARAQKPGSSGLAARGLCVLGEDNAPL
Chain of Muscarinic acetylcholine receptor M1 (Homo sapiens) (P11229 whole entry, looked up): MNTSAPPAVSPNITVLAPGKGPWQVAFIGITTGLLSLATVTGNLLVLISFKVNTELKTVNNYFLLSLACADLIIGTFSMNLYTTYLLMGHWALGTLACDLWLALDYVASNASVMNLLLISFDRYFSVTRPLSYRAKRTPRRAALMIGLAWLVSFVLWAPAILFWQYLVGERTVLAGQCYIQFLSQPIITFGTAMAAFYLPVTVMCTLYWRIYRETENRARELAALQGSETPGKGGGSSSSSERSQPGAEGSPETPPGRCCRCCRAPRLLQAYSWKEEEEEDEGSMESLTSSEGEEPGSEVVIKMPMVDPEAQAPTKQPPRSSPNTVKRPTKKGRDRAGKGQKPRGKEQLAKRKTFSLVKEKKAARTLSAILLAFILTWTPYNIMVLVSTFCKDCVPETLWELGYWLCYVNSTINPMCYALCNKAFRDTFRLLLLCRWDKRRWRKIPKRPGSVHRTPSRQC
Chain of Beta-2 adrenergic receptor (Homo sapiens) (P07550 whole entry, looked up): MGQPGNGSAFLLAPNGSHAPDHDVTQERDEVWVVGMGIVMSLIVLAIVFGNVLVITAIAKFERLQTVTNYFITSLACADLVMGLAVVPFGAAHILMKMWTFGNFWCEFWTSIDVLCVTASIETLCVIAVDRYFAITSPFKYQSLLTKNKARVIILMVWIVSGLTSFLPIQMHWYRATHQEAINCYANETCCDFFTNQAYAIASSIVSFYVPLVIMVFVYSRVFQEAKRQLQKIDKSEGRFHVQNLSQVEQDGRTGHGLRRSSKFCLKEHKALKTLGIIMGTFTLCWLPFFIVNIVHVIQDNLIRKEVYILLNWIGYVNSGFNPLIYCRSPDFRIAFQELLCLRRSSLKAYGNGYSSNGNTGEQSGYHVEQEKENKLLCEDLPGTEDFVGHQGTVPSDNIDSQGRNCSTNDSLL
Chain of D(2) dopamine receptor (Homo sapiens) (P14416 whole entry, looked up): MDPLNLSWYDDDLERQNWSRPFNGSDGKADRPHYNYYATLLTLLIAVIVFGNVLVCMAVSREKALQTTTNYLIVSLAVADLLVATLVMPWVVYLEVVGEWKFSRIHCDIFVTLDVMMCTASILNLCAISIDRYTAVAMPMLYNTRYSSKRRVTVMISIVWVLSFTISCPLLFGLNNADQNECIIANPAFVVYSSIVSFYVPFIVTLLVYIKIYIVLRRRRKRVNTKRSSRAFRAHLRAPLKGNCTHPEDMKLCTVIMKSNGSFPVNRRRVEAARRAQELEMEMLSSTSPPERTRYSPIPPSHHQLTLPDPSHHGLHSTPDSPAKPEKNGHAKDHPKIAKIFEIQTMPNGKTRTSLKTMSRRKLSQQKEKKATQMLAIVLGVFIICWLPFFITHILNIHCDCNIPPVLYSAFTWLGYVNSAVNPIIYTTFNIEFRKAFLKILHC
Chain of 5-hydroxytryptamine receptor 2A (Homo sapiens) (P28223 whole entry, looked up): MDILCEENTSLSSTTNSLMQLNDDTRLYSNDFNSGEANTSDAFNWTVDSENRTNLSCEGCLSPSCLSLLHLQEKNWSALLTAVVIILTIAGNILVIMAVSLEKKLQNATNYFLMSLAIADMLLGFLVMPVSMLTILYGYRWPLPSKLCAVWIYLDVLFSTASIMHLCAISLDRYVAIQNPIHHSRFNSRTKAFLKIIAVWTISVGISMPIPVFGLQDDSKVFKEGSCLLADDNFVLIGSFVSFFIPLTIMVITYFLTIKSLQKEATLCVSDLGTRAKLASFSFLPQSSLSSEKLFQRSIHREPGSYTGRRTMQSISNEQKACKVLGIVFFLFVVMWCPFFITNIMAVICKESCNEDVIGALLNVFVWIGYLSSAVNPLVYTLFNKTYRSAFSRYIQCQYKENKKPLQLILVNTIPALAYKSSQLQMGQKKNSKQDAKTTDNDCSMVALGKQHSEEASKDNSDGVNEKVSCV

On to `Cc1ccc(-c2ccccc2C#N)cc1`, for which the Potency entry in assay [1], in assay [2], in assay [3], in assay [4], in assay [5] and in [6] was “inactive” each time. Also, the Potency entry in assay [7], in assay [8], in assay [9], in assay [10], in assay [11] and in assay [12] was “inactive” in each case. For the same compound, the Potency result in assay [13], in assay [14], in assay [15] and in assay [16] was “inactive” each time.
In the case of `COCCCC/C(=N\OCCN)c1ccc(C(F)(F)F)cc1`, the Potency entry in assay [1], in assay [2], in [3], in assay [5], in assay [17] and in [6] was “inactive” in each case. The Potency entry in [8], in [9], in assay [10], in assay [18], in [11] and in assay [12] was “inactive” throughout. Also, the Potency result in assay [13], in [19], in assay [14], in assay [15] and in [16] was “inactive” each time.
Regarding `CCCCc1ccc2cccc(S(=O)(=O)O)c2c1`, the Potency result in assay [1], in assay [2], in [3], in assay [4], in assay [5] and in assay [6] was “inactive” throughout. Also, the Potency entry in [8], in assay [10], in assay [18], in assay [11], in assay [12] and in [13] was “inactive” each time. Besides, the Potency entry in assay [19], in assay [14], in assay [15], in [20] and in [16] was “inactive” throughout.
As to `C[C@]12CCC(=O)C=C1CC[C@@H]1[C@@H]2[C@@H](O)C[C@@]2(C)[C@H]1CC[C@]2(O)C(=O)CO`, the Potency entry in assay [1], in assay [2], in assay [3], in assay [6], in assay [7] and in assay [8] was “inactive” each time. Moreover, the Potency result in assay [19], in [14] and in assay [16] was “inactive” throughout.
For `O=C1c2ccccc2CCc2ccccc21`, the Potency entry in assay [1], in [2], in assay [3], in [4], in [6] and in assay [7] was “inactive” each time. Besides, the Potency result in assay [8], in assay [10], in assay [18], in [11], in assay [12] and in assay [13] was “inactive” in each case. The Potency result in [19], in assay [14], in [20] and in assay [16] was “inactive” each time.
For `CCCCC(CC)COC(=O)CC(C(=O)OCC(CC)CCCC)S(=O)(=O)O` (centres undefined), the Potency was 26.3 µM (active) in assay [1]; 35 µM (active) in assay [7]; 39.2 µM (active) in [8]; 42 µM (active) and 43.6 µM (active) in assay [18]; “inactive and 61.1 µM (active)” in [16]. The Potency entry in [2], in assay [3], in [4], in [5], in assay [17] and in assay [10] was “inactive” each time. For the same compound, the Potency entry in [11], in [19], in assay [14], in assay [15] and in assay [20] was “inactive” throughout.
On to `CC(=O)c1cc2ccccc2s1`, for which the Potency result in assay [1], in [2], in assay [3], in assay [4], in [5] and in assay [6] was “inactive” each time. In addition, the Potency result in assay [7], in assay [8], in [9], in assay [10], in [18] and in assay [11] was “inactive” each time. Besides, the Potency entry in [12], in [19], in [14], in assay [15] and in assay [16] was “inactive” in each case.
As for `CCCCCOC(C)=O`, the Potency entry in assay [1], in [3], in assay [4], in assay [6], in [7] and in assay [8] was “inactive” throughout. For the same compound, the Potency entry in assay [10], in assay [18], in assay [11], in [12], in assay [13] and in assay [14] was “inactive” throughout. The Potency result in [15], in assay [20] and in assay [16] was “inactive” throughout. Besides, the Potency in assay [2] was 68.6 µM (active).
